Source: PubChem BioAssay
For some of these results: Results with a measured potency or affinity are listed apart. Calls of active or inactive are those of the source. Unless noted, the rule behind the calls is not given here.

Key:
[1] = antimalarial activity against Dd2 strain (AID 2302;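 active = growth inhibition above 50% at the single 2 µM test dose, taken to imply half-maximal potency below 2 µM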;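 note: 0% = DMSO untreated growth and 100% = chloroquine plus artemisinin killed control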); details: P. falciparum Dd2 in RBCs, LDH growth readout, 72 h; at 2 µM; active compounds read high
[2] = human hepatoma cell viability loss – ATP luminescence, cytotoxicity control for P. falciparum antimalarial project, primary screen (AID 2303;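 active = inhibition above 50%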;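 note: 0% = DMSO wells and 100% = digitonin-killed cells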); details: HepG2 viability, 24-48 h, at 10 µM, active compounds read high
[3] = target: L-lactate dehydrogenase (Plasmodium falciparum (isolate CDC / Honduras)) (UniProt Q27743); assay: PfLDH activity inhibition – cell lysate, 3D7 strain, counter-screen for P. falciparum growth inhibition project (AID 2304);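 note: 0% = vehicle and 100% = reference inhibitor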; details: P. falciparum 3D7 crude extract, LDH APAD/NBT absorbance; at 2 µM; active compounds read high
L-lactate dehydrogenase (Plasmodium falciparum (isolate CDC / Honduras)), sequence (Q27743 whole entry, looked up): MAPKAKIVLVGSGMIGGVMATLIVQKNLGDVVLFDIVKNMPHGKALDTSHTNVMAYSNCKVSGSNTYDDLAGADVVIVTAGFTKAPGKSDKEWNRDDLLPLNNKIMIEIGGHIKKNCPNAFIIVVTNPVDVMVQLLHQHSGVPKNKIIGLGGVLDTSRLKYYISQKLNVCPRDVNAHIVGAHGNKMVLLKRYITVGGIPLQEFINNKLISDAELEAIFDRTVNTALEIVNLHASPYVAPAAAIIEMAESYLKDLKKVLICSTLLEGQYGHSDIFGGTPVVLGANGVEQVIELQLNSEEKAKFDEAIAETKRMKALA

[4] = inhibition of 3D7 malaria parasite growth – strain 3D7 (AID 2306);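 note: 0% = DMSO wells and 100% = chloroquine plus artemisinin control wells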; details: P. falciparum 3D7 erythrocytic growth, LDH absorbance, 72 h; at 2 µM; active compounds read high
[5] = target: Calcium-dependent protein kinase 1 (Plasmodium falciparum (isolate 3D7)) (UniProt P62344); assay: PfCDPK1 kinase inhibitors, biochemical, TCAMS library (AID 1159585; cut-off not given, nearly all actives have IC50 up to about 0.98 µM;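 note: inhibitors leave more ATP so luminescence rises with inhibition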); details: recombinant PfCDPK1, Kinase-Glo ATP depletion luminescence
Calcium-dependent protein kinase 1 (Plasmodium falciparum (isolate 3D7)), sequence (P62344 whole entry, looked up): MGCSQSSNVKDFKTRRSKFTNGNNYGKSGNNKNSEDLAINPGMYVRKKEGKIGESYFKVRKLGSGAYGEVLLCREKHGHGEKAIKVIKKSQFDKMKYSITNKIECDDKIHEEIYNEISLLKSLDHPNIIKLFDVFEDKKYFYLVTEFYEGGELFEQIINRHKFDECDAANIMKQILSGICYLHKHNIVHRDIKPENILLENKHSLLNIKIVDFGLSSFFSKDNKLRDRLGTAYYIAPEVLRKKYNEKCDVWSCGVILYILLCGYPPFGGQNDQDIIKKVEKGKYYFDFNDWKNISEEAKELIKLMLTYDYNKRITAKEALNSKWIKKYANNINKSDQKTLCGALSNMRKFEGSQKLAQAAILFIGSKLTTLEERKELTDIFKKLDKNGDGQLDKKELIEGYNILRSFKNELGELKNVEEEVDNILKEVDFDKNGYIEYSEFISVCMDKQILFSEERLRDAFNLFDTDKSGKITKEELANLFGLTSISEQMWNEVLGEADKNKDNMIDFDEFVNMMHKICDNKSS

[6] = target: Plasmodium falciparum protein kinase 6 (PK6, PF3D7_1337100) (UniProt Q8IDW1); assay: PfPK6 kinase inhibitors, biochemical, TCAMS library (AID 1159586); details: recombinant PfPK6, Kinase-Glo ATP depletion luminescence
Plasmodium falciparum protein kinase 6 (PK6, PF3D7_1337100), sequence (Q8IDW1 1-305): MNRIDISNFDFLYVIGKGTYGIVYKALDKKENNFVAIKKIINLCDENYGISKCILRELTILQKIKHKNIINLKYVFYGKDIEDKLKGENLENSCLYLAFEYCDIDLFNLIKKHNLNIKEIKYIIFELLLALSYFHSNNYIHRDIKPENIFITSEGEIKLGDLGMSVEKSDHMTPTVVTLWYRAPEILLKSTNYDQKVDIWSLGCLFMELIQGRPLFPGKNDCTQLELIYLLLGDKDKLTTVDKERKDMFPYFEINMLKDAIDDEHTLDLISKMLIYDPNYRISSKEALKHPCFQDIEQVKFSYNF

[7] = target: Protein kinase 7 (PK7), Plasmodium falciparum 3D7 (PF3D7_0213400) (UniProt Q7YTF7); assay: inhibition of Plasmodium PK7 catalytic activity – biochemical, TCAMS antimalarial set, Kinase-Glo luminescence (AID 1159587); details: recombinant PfPK7, Kinase-Glo ATP depletion luminescence
Protein kinase 7 (PK7), Plasmodium falciparum 3D7 (PF3D7_0213400), sequence (Q7YTF7 1-343): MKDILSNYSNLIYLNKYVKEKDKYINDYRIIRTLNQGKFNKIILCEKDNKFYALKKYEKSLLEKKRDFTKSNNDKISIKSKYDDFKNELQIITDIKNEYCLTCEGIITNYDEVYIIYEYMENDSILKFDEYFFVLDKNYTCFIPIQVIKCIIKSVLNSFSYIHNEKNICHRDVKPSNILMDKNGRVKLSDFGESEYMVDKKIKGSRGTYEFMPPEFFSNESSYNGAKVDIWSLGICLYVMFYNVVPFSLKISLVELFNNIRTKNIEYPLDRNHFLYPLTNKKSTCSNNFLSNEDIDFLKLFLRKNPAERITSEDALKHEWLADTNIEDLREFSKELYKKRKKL

[8] = target: Calcium-dependent protein kinase 4 (Plasmodium falciparum (isolate 3D7)) (UniProt Q8IBS5); assay: PfCDPK4 kinase inhibitors, biochemical, TCAMS library (AID 1159588; cut-off not given, nearly all actives have IC50 up to about 0.91 µM); details: recombinant PfCDPK4, Kinase-Glo ATP depletion luminescence
Calcium-dependent protein kinase 4 (Plasmodium falciparum (isolate 3D7)), sequence (Q8IBS5 whole entry, looked up): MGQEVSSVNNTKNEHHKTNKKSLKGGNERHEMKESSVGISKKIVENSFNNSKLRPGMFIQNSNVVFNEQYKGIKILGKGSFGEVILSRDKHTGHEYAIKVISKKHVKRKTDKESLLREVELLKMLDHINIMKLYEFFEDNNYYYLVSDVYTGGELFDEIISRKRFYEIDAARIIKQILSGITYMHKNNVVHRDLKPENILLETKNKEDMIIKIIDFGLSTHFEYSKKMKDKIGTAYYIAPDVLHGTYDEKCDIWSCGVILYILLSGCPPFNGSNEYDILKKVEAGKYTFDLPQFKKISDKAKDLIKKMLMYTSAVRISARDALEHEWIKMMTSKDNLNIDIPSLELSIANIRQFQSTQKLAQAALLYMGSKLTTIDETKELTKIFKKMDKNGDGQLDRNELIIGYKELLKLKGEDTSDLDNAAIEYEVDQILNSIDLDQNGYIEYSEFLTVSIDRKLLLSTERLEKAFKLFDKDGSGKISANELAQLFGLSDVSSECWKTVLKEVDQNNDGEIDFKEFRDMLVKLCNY

CC1CCN(c2nc(C(=O)NCCc3ccc(Cl)c(Cl)c3)c(C(C)C)s2)CC1
inactive: growth inhibition [1] 38% | inhibition [2] -3% | inhibition [3] 3% | outcome [5] | outcome [6] | outcome [7] | outcome [8]
active: growth inhibition [4] 88%

COc1cc(NC(=O)c2sc(-c3ccc(Cl)cc3)cc2NC(=O)c2cccnc2)ccc1OCCN1CCCC1
active: growth inhibition [1] 77% | growth inhibition [4] 94%
inactive: inhibition [2] 38% | inhibition [3] -1% | outcome [5] | outcome [6] | outcome [7] | outcome [8]

C#Cc1cccc(NC(=O)[C@H](CC2CCCCC2)Nc2ccc(C#N)c3ccccc23)c1
active: growth inhibition [1] 99% | growth inhibition [4] 100%
inactive: inhibition [2] 48% | inhibition [3] -1% | outcome [5] | outcome [6] | outcome [7] | outcome [8]

CCNc1cc(C(=O)N[C@@H](Cc2ccccc2)[C@H](O)CNCc2cccc(-n3ccnc3)c2)cc(N2CCCC2=O)c1
inactive: inhibition [2] 1% | inhibition [3] 1% | outcome [5] | outcome [6] | outcome [7] | outcome [8]
active: growth inhibition [1] 96% | growth inhibition [4] 99%

COc1ccc(CCNc2nc(N)c3cc(OC)c(OC)cc3n2)cc1
active: growth inhibition [4] 100%
inactive: growth inhibition [1] 1% | inhibition [2] 16% | inhibition [3] -1% | outcome [5] | outcome [6] | outcome [7] | outcome [8]

C#CCOc1ccccc1CN1CCC(N2CCc3cc(NC(=O)c4cc(C)on4)ccc32)C1 (stereo not given)
active: growth inhibition [1] 94% | growth inhibition [4] 95%
inactive: inhibition [2] 16% | inhibition [3] -2% | outcome [5] | outcome [6] | outcome [7] | outcome [8]

Cc1nc(N)nc(N)c1CCCOc1ccccc1Br
active: inhibition [2] 53% | growth inhibition [4] 97%
inactive: growth inhibition [1] 5% | inhibition [3] 5% | outcome [5] | outcome [6] | outcome [7] | outcome [8]

Cc1nn(-c2ccccc2)c2nc(-c3ccccc3)cc(C(=O)N3CCOCC3)c12
active: growth inhibition [1] 67% | growth inhibition [4] 93%
inactive: inhibition [2] 6% | inhibition [3] 6% | outcome [5] | outcome [6] | outcome [7] | outcome [8]

CN(CCc1ccccn1)c1cccc2c1nc(-c1cccnc1)n2CCNCc1ccccc1
inactive: inhibition [2] 12% | inhibition [3] 2% | outcome [5] | outcome [6] | outcome [7] | outcome [8]
active: growth inhibition [1] 97% | growth inhibition [4] 90%

COc1cc(CNCCCNc2nc3ncccc3[nH]2)c2[nH]cc(Br)c2c1
active: growth inhibition [4] 92%
inactive: growth inhibition [1] 3% | inhibition [2] 12% | inhibition [3] 8% | outcome [5] | outcome [6] | outcome [7] | outcome [8]

CC(C)CN(C)Cc1ccc(-c2ccc(-c3nc4ccccc4[nH]3)s2)cc1
active: growth inhibition [1] 76% | growth inhibition [4] 97%
inactive: inhibition [2] 8% | inhibition [3] 2% | outcome [5] | outcome [6] | outcome [7] | outcome [8]

N#Cc1ccc(NC(=O)Nc2ccc3c(c2)CCN(C2CCC2)CC3)cc1
inactive: growth inhibition [1] 11% | inhibition [2] 6% | inhibition [3] -8% | outcome [5] | outcome [6] | outcome [7] | outcome [8]
active: growth inhibition [4] 96%

Cc1cccc2[nH]c(-c3ccc(-c4ccc(C(=O)NCCN5CCCC5)cc4)s3)nc12
inactive: growth inhibition [1] 13% | inhibition [2] 20% | inhibition [3] 3% | outcome [5] | outcome [6] | outcome [7] | outcome [8]
active: growth inhibition [4] 100%

NC(N)=Nc1nc(-c2cccc(NC(=O)NCc3ccc(OC(F)(F)F)cc3)c2)cs1
active: growth inhibition [4] 100%
inactive: growth inhibition [1] 26% | inhibition [2] -3% | inhibition [3] 4% | outcome [5] | outcome [6] | outcome [7] | outcome [8]

CC1(C)N=C(N)N=C(N)N1OCCCc1ccc(Cl)cc1Cl
inactive: inhibition [3] 0% | outcome [5] | outcome [6] | outcome [7] | outcome [8]
active: growth inhibition [1] 95% | inhibition [2] 54% | growth inhibition [4] 95%

O=C(N[C@@H](Cc1ccccc1)[C@H](O)CNCCC(F)(F)F)c1cccc(CCC2CC2)c1
inactive: growth inhibition [1] 13% | inhibition [2] -4% | inhibition [3] 5% | outcome [5] | outcome [6] | outcome [7] | outcome [8]
active: growth inhibition [4] 87%

CC(C)c1ccc(NC(=O)c2ccc(NCCCN(C)Cc3ccccc3)c([N+](=O)[O-])c2)cc1
inactive: growth inhibition [1] 35% | inhibition [2] 21% | inhibition [3] -2% | outcome [5] | outcome [6] | outcome [7] | outcome [8]
active: growth inhibition [4] 101%

CCN(CC)CCN(Cc1ccc(-c2ccc(C(F)(F)F)cc2)cc1)C(=O)Cn1c(CCc2cccc(C#N)c2)nc(=O)c2ccccc21
inactive: growth inhibition [1] 47% | inhibition [2] 36% | inhibition [3] -1% | outcome [5] | outcome [6] | outcome [7] | outcome [8]
active: growth inhibition [4] 101%

CCCNC(=O)Nc1cc2cc(-c3ccc(CN4CCCC4)cc3)ccc2n2c(C)nnc12
inactive: growth inhibition [1] 11% | inhibition [3] 0% | outcome [5] | outcome [6] | outcome [7] | outcome [8]
active: inhibition [2] 67% | growth inhibition [4] 93%

CC1(C)CN2CCCC2c2cc(NC(=O)/C=C/c3ccccc3Cl)ccc21 (stereo not given)
active: growth inhibition [1] 76% | growth inhibition [4] 88%
inactive: inhibition [2] 20% | inhibition [3] 0% | outcome [5] | outcome [6] | outcome [7] | outcome [8]
